The campaign covered roughly 48,000 compounds. About 13,000 (27%) showed an effect of 50% or more. This is one part of the list.
Tested on: Wolbachia pipientis
Test: Anti-Wolbachia Cell-Based Screen
Type: functional
Design: scale not given: in the data most compounds retested in dose-response had high values
Settings: 5 µM

SMILES	Percent Effect
COc1cccc(CCNC(=O)c2ccc(=O)n(C)c2)c1	11.31%
COCCN1CCO[C@@H]2CN(C(=O)NCc3ccccc3)CC[C@@H]2C1.O=C(O)C(F)(F)F	-7.267%
CCCN1CCC(CNC(=O)C2(c3ccccc3)CCC2)C1 (stereo not given)	94.67%
O=C(N1CCCC(n2cncn2)C1)C1(c2cccc(F)c2)CCCC1 (stereo not given)	112.9%
CNc1cc(C)nc(N2C[C@H](C3CC3)[C@@H](N)C2)n1	-22.96%
CCn1ncnc1C(C)NC(=O)C1CCN(C(C)C)CC1 (stereo not given)	-6.672%
CN(c1ccccc1C(=O)O)S(=O)(=O)c1cccc2cccnc12	-35.11%
C=C(C)COc1cccc(C(=O)N(CC)Cc2noc(C)n2)c1	-33.22%
Cc1cc(N2CCC(CO)(CC3CCCCO3)CC2)nc2ccccc12 (stereo not given)	-15.69%
CC1(C)CN(C(=O)Nc2cc(C(F)(F)F)c[nH]c2=O)CCO1	99.91%
O=C1NCCN(CC2CCCCC2)C1CC(=O)N1CCc2n[nH]cc2C1 (stereo not given)	-15.6%
Cn1ccc(N2CCCC(NC(=O)c3ccc(Cl)o3)C2=O)n1 (stereo not given)	-25.47%
COc1c(CNC2CCc3cc(F)ccc32)c(C(C)C)nn1C (stereo not given)	97.63%
COc1c(CNC2CCc3cc(Cl)ccc32)c(C)nn1C (stereo not given)	202%
CN(C)c1cc(CC(NC(=O)C2CC2)c2ccccc2)nc(C2CC2)n1 (stereo not given)	92.65%
O=C(O)C(F)(F)F.O=C1CC(c2ccncc2)C2(CCN(C(=O)c3cccs3)CC2)N1 (stereo not given)	1.39%
CC(C)NC(=O)CCCn1cnc2ccccc2c1=O	103.3%
N#Cc1cc(S(N)(=O)=O)ccc1NC1CCc2c(F)cccc21 (stereo not given)	-10.31%
CCc1nnc(CN2CCN(c3cccc(OC)c3)C(=O)C2)o1	104.5%
Cc1cc(C)c2c(N3CCCN(C(=O)C4CCC4)CC3)ncnc2n1	89.28%
O=C(CCn1cncn1)N1CCCC1c1noc(C2CC2)n1 (stereo not given)	89.8%
O=S(=O)(CCNCc1ccc2c(c1)CCO2)N1CCOCC1	0.3646%
CS(=O)(=O)N1CCN(C(=O)c2[nH]c3ccc(Cl)cc3c2Cl)CC1	-22.4%
CCc1nc(CN2CCCN(c3ncnc4ccsc34)CC2)no1	-84.77%
CCc1noc(C)c1C(=O)N1CCN(c2nc(C)cc(OC)n2)CC1	-4.975%
Cc1cc(C)nc(CN(C)C(=O)c2ccccc2C2CCNC2)c1 (stereo not given)	-11.76%
CNc1cc(CCNC(=O)c2cccnc2)nc(-c2ccncc2)n1	-9.73%

SMILES	Percent Effect
CCN(Cc1ccc(Cl)s1)S(=O)(=O)CC	-12.66%
Cc1cc(C(=O)N2CCc3[nH]nc(-c4ccc5c(c4)OCO5)c3C2)no1	-8.548%
CS(=O)(=O)NCc1cncc2c1CCN(C(=O)c1cccnc1)C2.Cl.Cl	94.15%
Cc1ccc(-c2nnc(CN3CCNC(=O)C3)o2)cc1	-29.77%
C=C(C)COc1cccc(C(=O)N2CCC3(CC2)CN(C)CCN3C)c1	-0.7727%
Cc1csc(Nc2nccnc2C2CCCN2C(=O)C(C)C)n1 (stereo not given)	0.9263%
COCCCN(C)[C@@H]1c2ccccc2C2(CCNCC2)[C@H]1O	9.06%
CC(C)Cc1cc(CNC(=O)c2cccc3c2OCC3)no1	-12.78%
Cc1ccc(OCC(=O)NS(=O)(=O)c2c(C)noc2C)cc1C	20.27%
CC(C)c1cc(C2CCN(Cc3cc(F)cc(F)c3)CC2)[nH]n1	18.27%
CC(=O)c1ccc(N2CCN(C(=O)NC(C)c3ccc(C)o3)CC2)cc1 (stereo not given)	-3.361%
COc1ccc(Cc2ncc3c(n2)CN(C(=O)C2COCCO2)C3)cc1 (stereo not given)	-5.777%
C=Cn1cc(CN2CCc3nc(-c4cccnc4)nc(O)c3C2)c(C)n1	93.89%
NC(=O)C(NC(=O)COCCc1ccccc1)c1ccccc1F (stereo not given)	-15.69%
Cc1ccc(CC(=O)NCC(O)c2cccc(C(F)(F)F)c2)cn1 (stereo not given)	-12.46%
CC(C)(C)CC(=O)N1CSCC1C(=O)NCc1cccc(C#N)c1 (stereo not given)	-25.6%
c1ccc2c(c1)CC(n1ccnc1-c1cc3n(n1)CCCNC3)CO2 (stereo not given)	3.87%
Cc1cc(Nc2cnccn2)cc(C2CCCN2)n1 (stereo not given)	103.5%
CS(=O)(=O)N1C[C@@H](Oc2ccccn2)[C@H]2OCCC[C@H]21.O=C(O)C(F)(F)F	12.05%
CCNC(=O)N1CC[C@H]2CC(=O)N(C3CCCCC3)CC[C@H]2C1	0.2272%
CC(O)CN1CCC(CNCCOCC(F)(F)F)CC1 (stereo not given)	8.822%
CN1CCOC(CNCc2ccc(OCc3ccccn3)cc2)C1 (stereo not given)	111%
O=C(NC[C@H]1O[C@H](Cc2cc(-c3ccccn3)on2)CC[C@@H]1O)C1CC1	-6.652%
N#Cc1ccc(N2CCC3(CCC(=O)N3CCN3CCCC3)CC2)nc1.O=C(O)C(F)(F)F.O=C(O)C(F)(F)F	111.3%
CC(C)c1noc(CN(Cc2cccs2)C2CC2)n1	16.09%
CCc1c(C)nn2c(O)cc(C3CCN(C(=O)C4CC4)C3)nc12 (stereo not given)	96.58%
CCN(Cc1ccc2c(c1)OCO2)C(=O)c1ccc(=O)n(C)c1	-0.5548%

SMILES	Percent Effect
CCc1ccc(CN2CCc3c(nnn3C)C2COC)cc1.O=C(O)C(F)(F)F (stereo not given)	-3.58%
CCN(C(=O)COC)C(c1cccnc1)c1cc(C)cc(C)c1 (stereo not given)	20.72%
CC(NC(=O)N(C)C1CC1)c1ccc(Oc2cccnc2)c(F)c1 (stereo not given)	100.6%
Nc1nccnc1CC1CCCN(Cc2cccc3[nH]ccc23)C1 (stereo not given)	126.9%
O=C(CSCCN1CCOCC1)N1CCCCCC1	88.11%
COCC(=O)N1CC[C@H]2C[C@@H](c3nnc(C4CC4)o3)O[C@@H]2C1	-4.608%
CC1CCN(S(=O)(=O)N2CCc3c(c(C(=O)O)nn3CC3CC3)C2)CC1	-12.69%
CCn1cc(CN2CCCN(C(=O)c3ccn(C)c(=O)c3)CC2)cn1	-5.674%
CN(C)CCOCC1CN(CC2CCOCC2)Cc2nnn(C)c21.O=C(O)C(F)(F)F.O=C(O)C(F)(F)F (stereo not given)	0.5849%
CCOC(=O)C1CCCN(c2nccc(-n3nc(C)cc3C)n2)C1 (stereo not given)	112.5%
Cc1nn(C)c(C)c1CCC(=O)N(C)Cc1ccc2nsnc2c1	27.84%
Cc1noc([C@@]23CCO[C@@H]2CCN(C(=O)CN(C)C)C3)n1	5.284%
O=C(C1CCS(=O)(=O)C1)N1CCN(c2cnccn2)CC1 (stereo not given)	-8.289%
Cc1nn(C)cc1CN(C)c1nccc(-c2cn(C)nc2C)n1	-19.87%
CN1CCOCC12CCN(c1nncs1)CC2.O=C(O)C(F)(F)F.O=C(O)C(F)(F)F	6.857%
O=C(c1ccco1)N(CC(F)(F)F)C1CCCOC1 (stereo not given)	-12.11%
COc1ccc(CNC(=O)N2CCc3sccc3C2)cc1O	11.16%
Cc1cc(C)n(CC2CCCN2Cc2c(C)noc2C)n1 (stereo not given)	3.056%
O=C(C1CC=CC1)N1CCc2ncnc(-c3ccncc3)c2CC1	8.097%
COc1ccccc1CN1C[C@@H]2CN(Cc3cccnc3)CCO[C@@H]2C1.O=C(O)C(F)(F)F.O=C(O)C(F)(F)F.O=C(O)C(F)(F)F	-7.53%
O=C1CN(CC2CC2)Cc2nc(NCCc3ccccn3)sc21	91.68%
O=C(NCC1CC1)C1CN(c2ncccn2)Cc2ccnn2C1.O=C(O)C(F)(F)F.O=C(O)C(F)(F)F (stereo not given)	106%
O=C(O)C(F)(F)F.O=S(=O)(c1cccs1)N1Cc2nc(CN3CCCC3)oc2C1	87.16%
CCSc1ccccc1C(=O)NCCn1nc(C(F)(F)F)n(C)c1=O	-21.23%
CCn1cc(CN2CCCN(C(=O)c3ccco3)CC2)cn1	139.7%
CCN(CC1CCOC1)C(=O)c1ccc(N2CCOCC2)c(F)c1 (stereo not given)	110.6%
CCc1cnc(CN(C)C(C)C(=O)N2CCc3ccccc3C2)s1 (stereo not given)	-7.357%

SMILES	Percent Effect
Cn1ccc2cc(C(=O)N3CCOCC3)ccc21	-3.73%
COCc1ccccc1NC(=O)[C@@H]1CCCN1C(=O)c1ccco1	6.983%
CS(=O)(=O)NCC(=O)N[C@H]1CN(CC2CC2)C[C@@H]1c1ccccc1	5.176%
O=C(Cc1cccs1)NCCNc1nccc(C(F)(F)F)n1	-1.179%
Cc1ncc(CN(C)c2nc3c(cnn3C(C)(C)C)c(=O)[nH]2)s1	5.937%
Cc1ccccc1CN(CCN(C)C)C(=O)c1ccc2nccn2c1	-23.59%
Cl.Cl.Clc1cccc(C[C@@H]2NCCC[C@@H]2Nc2cccc(Cl)c2)c1	33.15%
Cn1cc(CN2C[C@@H]3COC[C@]3(C(=O)NCc3cccs3)C2)cn1	98.41%
CCC[C@@H]1CN(S(=O)(=O)c2ccc3[nH]c(=O)[nH]c3c2)C[C@H]1NC(C)=O	-12.43%
CCN1C(=O)C2(CCOCC2)c2cc(NC(=O)c3ccco3)ccc21	4.939%
CN(C)c1cc(CNCc2cccc3c2OCCO3)ccn1	-14.59%
CN1CCC(c2n[nH]c(=O)n2-c2cccc(Cl)c2)CC1	-11.2%
CC(C)N1CCC(NC(=O)NC2CCOc3ccc(Br)cc32)CC1 (stereo not given)	4.745%
Cc1nc(CN2CCC23CCN(C(=O)c2ccco2)CC3)cs1	98.46%
CCCOc1cccc(C(=O)N2CCCC(n3cncn3)C2)c1 (stereo not given)	99.87%
CC(C)C(=O)Nc1ccc(Oc2ccc3c(c2)OCO3)nc1	107.3%
Cc1cc(C)n(C2CCCN(C(=O)C3=NN(C)C(=O)CC3)C2)n1 (stereo not given)	-1.412%
CC(C)=CCCC1(C)C=Cc2c(cc(C)n(CCC(=O)O)c2=O)O1 (stereo not given)	110.1%
Cc1nnc(NC(=O)CSCc2cc(=O)n3ccccc3n2)s1	113.7%
COc1ccc(-c2noc([C@@H]3C[C@@H](O)CN3C3CCOCC3)n2)cc1	13.77%
COCCNc1ccc(CC2CCCN(C3CCOCC3)C2)nn1 (stereo not given)	121.9%
Cc1cccc(-c2noc([C@@H]3C[C@@H](O)CN3CC3CCCCC3)n2)c1	5.786%
Cc1cc(CN2CCN(C(=O)C3CCC3)[C@@H]3CS(=O)(=O)C[C@@H]32)ccc1F	-7.739%
Cc1occc1C(=O)N1CCCN(Cc2cnn(C(C)C)c2)CC1	-5.086%
